# From PubChem
# Sampled rows, rich in hits. Any-hit rate of the full collection: about 5.5%.
# Six1-Eya2 inh: qHTS Assay for Inhibitors of the Six1/Eya2 Interaction | Homeobox protein SIX1 (Homo sapiens) + Protein phosphatase EYA2 (Homo sapiens), … | AlphaScreen GST-Six1/His-Eya2 binding, biochemical; stronger effect = lower value | activity change, % (concentration not given with the values) | actives 0.56% (n = 360,000) | AID 651725, 2012; in the data active = activity change below about -65%; inconclusive = mostly about -30% to -63%; also: % is scaled to controls: 0 for no effect and ±100 for the full control effect
#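 Six1/Eya2 binding was read as AlphaScreen signal after compounds were pinned into GST-Six1 plus His-tagged Eya2 (5X stock 250/500 nM) in pH 8.0 Tris/NaCl/TCEP buffer, beads added, then incubated 1 h, 37 C, dark.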
# VP16 counter: VP16 counterscreen qHTS for inhibitors of ROR gamma transcriptional activity; Drosophila S2 Gal4-VP16 UAS-luciferase, luminescence, 20 h; Potency, µM (series often up to 53.6 µM), without a hit: at the highest dose activity, negative = inhibition, most hits filed as inhibitors; actives 3.5% (n = 310,000);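 also: Gal4-VP16 expression switched on by copper sulfate through the metallothionein promoter; potency is read from the fitted curve at half-maximal effect; % is scaled to controls: 0 for no effect and ±100 for the full control effect; nearly all actives have a fitted effect of over 50% in size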
# CBFb-RUNX1 inh: qHTS Assay for Compounds Blocking the Interaction Between CBF-beta and RUNX1 for the Treatment of Acute Myeloid Leukemia; Runt-related transcription factor 1 (Homo sapiens) + Core-binding factor subunit beta …; 230,000 tested, under 10 active; Potency, µM (highest dose often 59.8 µM), for inactives: at the top dose activity, negative = inhibition, actives largely listed as inhibitors; AlphaScreen CBFb-His/RUNX1-biotin binding, biochemical; also: % of control where 0% means no effect
#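 Bead-based AlphaScreen assay; binding partners His-tagged CBF-beta and biotinylated RUNX1 at 30 nM each. Compound exposure 15 min after a 20-min protein preincubation; bead step 90 min; all steps at room temperature.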
# MBNL1-CUG inh: qHTS Assay for Inhibitors of MBNL1-poly(CUG) RNA binding | Muscleblind-like protein 1 (Homo sapiens), Q9NR56 | TR-FRET MBNL1-His/biotin-(CUG)12 binding, 665/545 ratio | Potency, µM (top dose mostly 57.5 µM), inactives show at the top dose activity change, negative = inhibition, most hits filed as inhibitors | actives 0.036% (n = 280,000); active = well fitted inhibition curve with a large enough effect in the signal ratio, with a control signal flat, not every such curve was filed as active; inconclusive = small, poorly fitted or top-dose-only effect, or effect the other way, or a change in a side signal; inactive = no such curve, though single readings can be large or run the other way; the % refers to the signal ratio; also: potency is read from the fitted curve at half-maximal effect; % is scaled to controls: 0 for no effect and ±100 for the full control effect
#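 TR-FRET readout: Ex 340 nm, 665/545 nm emission ratio, normalized to buffer-only (basal) and MBNL1-(CUG)12 controls. Complex of MBNL1-His with Biotin-(CUG)12, compounds 92 nM–58 uM, incubated 60 min at room temperature.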
# RORg inh: qHTS for inhibitors of ROR gamma transcriptional activity. Nuclear receptor ROR-gamma (Mus musculus), P51450. Potency, µM (top dose mostly 53.6 µM), inactives show at the highest dose activity change, negative = inhibition, actives largely listed as inhibitors. AID 2551, 2010. Drosophila S2 Gal4-RORgamma UAS-luciferase reporter, 20 h. actives 5.4% (n = 310,000); also: potency is read from the fitted curve at half-maximal effect; % is scaled to controls: 0 for no effect and ±100 for the full control effect; nearly all actives have a fitted effect of over 60% in size
# Target sequence (P51450 whole entry, looked up, the tested form may be a part): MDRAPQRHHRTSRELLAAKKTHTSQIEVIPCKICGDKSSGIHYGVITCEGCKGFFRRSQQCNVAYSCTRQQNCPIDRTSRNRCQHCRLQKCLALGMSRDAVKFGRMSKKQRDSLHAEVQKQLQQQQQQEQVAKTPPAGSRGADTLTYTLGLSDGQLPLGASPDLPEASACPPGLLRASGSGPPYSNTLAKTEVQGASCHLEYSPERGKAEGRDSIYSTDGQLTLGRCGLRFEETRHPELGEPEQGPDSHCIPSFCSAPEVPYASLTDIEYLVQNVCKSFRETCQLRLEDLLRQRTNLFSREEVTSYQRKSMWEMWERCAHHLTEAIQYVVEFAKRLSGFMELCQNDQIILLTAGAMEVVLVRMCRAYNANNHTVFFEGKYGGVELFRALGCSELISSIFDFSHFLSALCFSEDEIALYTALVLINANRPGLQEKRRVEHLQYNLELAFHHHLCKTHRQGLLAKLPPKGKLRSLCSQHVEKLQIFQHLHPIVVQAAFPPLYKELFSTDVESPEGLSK
#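 Drosophila S2 cells stably expressing Gal4-DBD/mouse RORγ fusion under metallothionein promoter plus UAS-luciferase; compound 1 h, then 700 uM CuSO4 induction for 20 h at ambient temperature; inhibition read as reduced luminescence.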
# CtBP-E1A blk: qHTS Assay for Inhibitors of the CtBP/E1A Interaction; CtBP / adenovirus E1A interaction (AlphaScreen); AlphaScreen GST-E1A/His-CtBP binding, 1536-well; stronger effect = lower value; activity change, % (no concentration beside the values); actives 0.49% (n = 340,000); in the data active = activity change below about -65%; inconclusive = mostly about -30% to -63%; also: % is scaled to controls: 0 for no effect and ±100 for the full control effect
#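 In 5 uL wells, 23 nL compound meets equimolar GST-E1A and His-CtBP (5X stock 125 nM each) for 2 h, 37 °C. Beads (5X, 50 ug/mL) then 1 h, 37 °C, dark.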
# Starred values were filed as active, the others as inactive; ? = inconclusive; . = no result shown; [ ] = another dose, or the depositor's remark. Unless noted, calls follow the shape of the dose curve; as a rule, active = well fitted curve in the direction sought with a large enough effect; inconclusive = small, poorly fitted or top-dose-only effect, or another doubt; inactive = no such curve, though single readings can be large; an effect the other way counts as inactive or inconclusive.
SMILES,Six1-Eya2 inh,VP16 counter,CBFb-RUNX1 inh,MBNL1-CUG inh,RORg inh,CtBP-E1A blk
CCn1cc(C(=O)C(F)(F)F)c2ccccc21,12,-12%,4%,4%,5%,5
O=[N+]([O-])c1ccc(Nc2c3ccccc3nc3ccccc23)cc1,?,-6%,?,?,22µM*,0
C/C(=N\NC(N)=O)C1CC(Cc2ccccc2)C(=O)O1 (configuration not stated),6,0%,.,0%,7%,5
COc1cc(-c2nc3ccccn3c2NCC2CCCO2)ccc1O (configuration not stated),-6,22%,-1%,5%,14µM*,-2
CCOC(=O)C1CCN(C(=O)CCc2c(C)nc3cc(-c4ccccc4)nn3c2C)CC1,3,9%,-2%,-6%,-34%,3
Cc1cccc(C(=O)Nc2cccc3c2CCCC3)c1,17,-12%,.,-2%,3%,10
Cc1ccc(C2(c3noc(CN(C)Cc4ccccn4)n3)CCCC2)cc1,-7,-1%,2%,11%,16µM*,3
Cc1ccc(S(=O)(=O)Oc2ccccc2/C=N/NC(=O)c2c(Cl)cnn2C)cc1,-7,?,2%,6%,3.2µM*,8
O=C(/C=C/[C@H]1O[C@@H](n2cnc3c(NC(=O)c4ccccc4)ncnc32)[C@H](O)[C@@H]1O)NCCCc1ccccc1,0,.,.,.,.,3
CC(C)OCCCNC(=S)NNC(=O)c1ccc(Cl)c(Cl)c1,1,?,2%,-18%,14µM*,5
C[C@@H](c1ccccc1)N1C(=O)[C@H]2[C@@H]3[C@H](O)C=CC(=O)[C@H]3CC[C@H]2C1=O,.,-12%[10 µM],16%[13.1 µM],.,?,.
O=C(Nc1ccc(Br)cn1)c1ccc2ccccc2c1,0,3%,.,19%,3%,.
Cc1ccc(-n2[nH]c(C)c(/C=N/NC(=O)c3ccc([N+](=O)[O-])cc3)c2=O)c(C)c1,.,5µM*,-14%,13%,1.8µM*,.
COc1cccc(C(=O)NN=C2CCCC2)c1,-2,5%,.,2%,-26%,-22
COC(=O)c1ccc2nc(NC(=O)C3CCCCC3)sc2c1,19,-2%,6%,21%,-17%,0
Cc1ccc2nc(SC(C(=O)Nc3ccc(F)cc3)c3ccccc3)[nH]c2c1 (configuration not stated),-3,?,3%,-12%,13µM*,-6
CN(C)S(=O)(=O)c1ccc(N2CCCC2)c(C(=O)N2CCN(S(=O)(=O)c3ccc(F)cc3)CC2)c1,6,.,.,.,.,-5
CCCCOc1ccc(Br)cc1CSC(=N)N,30,10µM*,19%,-7%,?,20
N#Cc1c(Cl)nsc1NC(=O)c1ccccc1,1,4µM*,-1%,.,8.9µM*,6
Cc1cccc(C)c1NC(=S)N(CCN(C)C)Cc1cccs1,1,-3%,-5%,-8%,10µM*,4
COc1cnc(-c2ccccn2)[nH]c1=O,-91*,0%,?,.,-24%,-94*
O=C1NC(Cc2ccc(O)cc2)c2nc3ccccc3c(=O)n2-c2ncccc21 (configuration not stated),8,.,.,.,.,5
Cc1cccc(NC(=O)c2cnc3sccn3c2=O)c1C,.,-10%,?,?,45%,.
Cc1ccc(Nc2nc(N/N=C\c3ccc4c(c3)OCO4)nc(N3CCOCC3)n2)cc1,-2,-18%,2%,.,8.9µM*,-5
CCN(CC)c1ccc(/C=N/NC(=O)C(O)c2ccccc2)cc1 (configuration not stated),-21,3%,-3%,?,-2%,0
SMILES,Six1-Eya2 inh,VP16 counter,CBFb-RUNX1 inh,MBNL1-CUG inh,RORg inh,CtBP-E1A blk
CN(C)c1ccc(C(=S)N2CCCCCC2)cc1,-20,-21%,-16%,4%,20µM*,-21
CC(C)(C)OC(=O)NCc1ccc(NC(=O)c2nc[nH]c2C(=O)N[C@@H](Cc2ccccc2)C(=O)OCc2ccccc2)cc1,-8,?,-9%,-9%,7.1µM*,-8
CC(C)(C)c1nnc(N/N=C/c2ccc(Br)cc2)n(N)c1=O,-7,2.8µM*,-1%,6%,2.8µM*,-3
O=c1c(-n2cncn2)c[nH]n1-c1cccc(Cl)n1,7,8%,-16%,-6%,-1%,6
CCCC(=O)NC(=S)Nc1ccc(C(C)=O)cc1,1,?,0%,.,16µM*,-18
O=S(=O)(NC(=S)c1ccccc1)c1ccc(F)cc1,6,?,.,5%,11µM*,1
Cc1ccc2nc(-c3ccc(NC(=O)COC(=O)c4ccco4)cc3)sc2c1,9,7.1µM*,11%,181%,0.4µM*,7
S=C(Nc1ccccc1)N1CCOCCOCCN(C(=S)Nc2ccccc2)CCOCCOCC1,-5,-24%,-5%,.,18µM*,-18
Cc1onc(-c2ccccc2)c1C(=O)NC(=S)NNC(=O)c1ccc(O)cc1O,-93*,-1%,.,-6%,?,-14
Oc1ccc(-c2cnc(-c3ccc(O)cc3)nc2)cc1,8,?,.,3%,2.5µM*,-16
CCC(=O)NC(c1ccco1)c1cc(Cl)c2cccnc2c1O (configuration not stated),-80*,2.8µM*,?,1%,1.4µM*,-90*
COc1ccc(C(=O)N2CCC3(CC2)CN(c2ccc(-c4ccccc4)cc2)C3)cc1,.,4%,.,.,-1%,.
Cc1ccc2nc(NC(=S)NC(=O)c3cccs3)sc2c1,8,3.2µM*,-2%,6%,1.1µM*,-1
NC(=O)c1csc(-c2ccc(CO)o2)n1,6,.,.,.,.,1
C=CCn1c(-c2cccnc2)n[nH]c1=S,4,-9%,-3%,3%,13%,0
COc1cc(-c2ccc(N3C(c4ccsc4)=Cc4ccccc4C3CC(C)=O)cc2)cc(OC)c1OC (configuration not stated),12,.,.,.,.,11
